Many of the other results were omitted from the sample, so hits are more common in it than they were.
HT1080-NT tox: qHTS for induction of synthetic lethality in tumor cells producing 2HG: qHTS for the HT-1080-NT fibrosarcoma cell line. 360,000 tested, 1.6% active. AID 686970, 2013. HT-1080-NT fibrosarcoma viability, CellTiter-Glo ATP luminescence, 48 h. Potency, µM (series often up to 46.1 µM), without a hit: at the highest dose activity, negative = less viability, hits mostly cytotoxic;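 note: NT is the 2HG producing partner of a matched IDH1 knockdown line; potency is the fitted concentration of half-maximal effect; 0% = DMSO-treated cells and -100% = media-only wells without cells; nearly all actives have a fitted effect of over 55% in size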
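HT-1080-NT; 750 cells/well; 5% FBS RPMI; 48 h compound, 37 degrees C; CellTiter-Glo luminescence; curve fitting and curve-class assignment.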
IL1B secr inh: qHTS for Inhibitors of Inflammasome Signaling: IL-1-beta AlphaLISA Primary Screen; THP-1 LPS/ATP IL-1B secretion, AlphaLISA, 16 h; hits give low values; AID 743279, 2014; 360,000 tested, 4.7% active; activity change, % at 57.5 µM; in the data active = activity change below about -50%; inconclusive = mostly about -30% to -49%
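Secreted IL-1B measured by AlphaLISA bead assay after 16 h compound exposure of THP-1 cells; compounds (final up to 57.5 uM) added 1 h before LPS (250 ng/mL) and ATP (1.25 mM) stimulation; lower signal means less secretion.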
DT40 TDP1 CPT: qHTS for Inhibitors of human tyrosyl-DNA phosphodiesterase 1 (TDP1): qHTS in cells in presence of CPT; chicken DT40 Tdp1-/-;hTDP1 cells + 20 nM CPT, ATP luminescence, 48 h; Potency, µM (highest dose often 46.2 µM), for the others: top-dose activity change, negative = growth inhibition, usual class: inhibitors; 420,000 tested, 12% active; AID 686979, 2013; note: potency is the fitted concentration of half-maximal effect; nearly all actives have a fitted effect of over 55% in size
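Cell growth measured by CellTiter-Glo luminescence after a minimum 48 h, 37 C compound exposure with 20 nM CPT in Tdp1-knockout DT40 cells stably expressing hTDP1, seeded 400/well; qHTS titration format.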
DT40 TDP1 no CPT: qHTS for Inhibitors of human tyrosyl-DNA phosphodiesterase 1 (TDP1): qHTS in cells in absence of CPT; Potency, µM (highest dose often 46.2 µM), for inactives: top-dose activity change, negative = growth inhibition, actives largely listed as inhibitors; 420,000 tested, 15% active; DT40 Tdp1-/- hTDP1 cells, no CPT, ATP luminescence, 48 h; note: potency is the fitted concentration of half-maximal effect; nearly all actives have a fitted effect of over 55% in size
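Readout: luminescence from CellTiter-Glo after 30 min in the dark at RT. Cells: DT40 Tdp1-/- with stable hTDP1, 400/well. Exposure: compounds alone, ≥48 hr, 37 °C.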
12-LOX inh: Primary qHTS assay for inhibitors of human arachidonate 12S-lipoxygenase (ALOX12): Round 2; Polyunsaturated fatty acid lipoxygenase ALOX12 (Homo sapiens), P18054; purified 12hLO, xylenol orange hydroperoxide absorbance; Potency, µM (series often up to 108 µM), for inactives: at the top dose activity change, negative = inhibition, hits mostly inhibitors; 580,000 tested, 1.1% active; note: potency is the fitted concentration of half-maximal effect
Target sequence (P18054 whole entry, looked up): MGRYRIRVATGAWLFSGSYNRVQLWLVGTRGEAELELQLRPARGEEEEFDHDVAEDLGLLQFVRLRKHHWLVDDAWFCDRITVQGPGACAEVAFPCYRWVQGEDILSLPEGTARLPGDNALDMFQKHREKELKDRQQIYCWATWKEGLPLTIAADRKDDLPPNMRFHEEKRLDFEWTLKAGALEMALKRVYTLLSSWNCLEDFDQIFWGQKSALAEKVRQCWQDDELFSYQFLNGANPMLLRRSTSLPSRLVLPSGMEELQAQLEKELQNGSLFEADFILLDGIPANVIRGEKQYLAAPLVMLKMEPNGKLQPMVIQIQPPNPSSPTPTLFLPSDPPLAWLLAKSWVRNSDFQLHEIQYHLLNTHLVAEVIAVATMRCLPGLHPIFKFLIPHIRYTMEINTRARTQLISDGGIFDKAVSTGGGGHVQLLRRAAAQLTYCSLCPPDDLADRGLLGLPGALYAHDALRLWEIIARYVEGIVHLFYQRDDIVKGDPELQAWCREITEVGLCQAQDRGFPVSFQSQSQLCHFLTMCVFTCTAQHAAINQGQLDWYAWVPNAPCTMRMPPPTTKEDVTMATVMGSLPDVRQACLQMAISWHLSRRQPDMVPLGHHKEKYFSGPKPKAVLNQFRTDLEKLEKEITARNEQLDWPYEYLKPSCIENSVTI
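Hydroperoxide product was detected by ferrous iron/xylenol orange as the 573 to 405 nm absorbance ratio. Arachidonic acid at 40 uM (final) was turned over for 30 min at room temperature by 150 nM human 12hLO, pH 7.0 Hepes buffer, after 15 min compound preincubation.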
HT1080 IDH1KD tx: qHTS for induction of synthetic lethality in tumor cells producing 2HG: qHTS for the HT-1080-IDH1KD cell line | AID 686971, 2013 | Potency, µM (series often up to 46.1 µM), for the others: at the highest dose activity, negative = toxicity, most hits filed as cytotoxic | HT-1080 IDH1 knockdown viability, ATP luminescence, 48 h | 360,000 tested, 2% active;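 note: potency is the fitted concentration of half-maximal effect; 0% = DMSO wells and -100% = cell-free medium wells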
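Luminescent ATP read-out (CellTiter-Glo, 10 min at room temperature) after 48 h compound exposure at 37 °C gave viability of IDH1-knockdown HT-1080 cells. Activity was normalised to DMSO and cell-free wells, then fitted as concentration-response curves.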
* marks the source's active call; other numbers are inactive results; ? = inconclusive; nt = no result given; [ ] = dose if it differs, or a comment. Unless noted, calls come from the whole dose curve; as a rule, active = well fitted curve in the direction sought with a large enough effect; inconclusive = small, poorly fitted or top-dose-only effect, or another doubt; inactive = no such curve, though single readings can be large; an effect the other way counts as inactive or inconclusive. Unless noted, % is set by controls: 0 for no effect and ±100 for the full control effect.

SMILES | HT1080-NT tox | IL1B secr inh | DT40 TDP1 CPT | DT40 TDP1 no CPT | 12-LOX inh | HT1080 IDH1KD tx
COC(=O)c1c(NC(=O)Cc2ccccc2)sc2c1CC(C)(C)NC2(C)C | -4% | ? | ? | ? | 2%[57.4 µM] | -19%
CCOC(=O)C1Oc2ccccc2C(C(=O)OC)=C1C(=O)OC (centres undefined) | 5% | 13 | -15% | -24% | nt | 8%
CN(CC(=O)Nc1cccc(F)c1)C(=O)c1sccc1-c1ccccc1 | -17% | -2 | -9% | -21% | 2% | -8%
Cc1c(C(=O)Nc2ccc(F)cc2)oc2ccc(S(=O)(=O)N3CC(C)CC(C)C3)cc12 (centres undefined) | 0% | 40 | 18µM* | 15µM* | -2% | -11%
N#Cc1ccc(OCc2nc3c(n2Cc2ccccc2)C(=O)N(CC2CC2)CCN3)cc1 | nt | nt | nt | nt | -6%[176 µM] | nt
COc1ccc(CN2CCN(c3ccccc3OC)CC2)cc1OC | -3% | -19 | -22% | -29% | ? | -12%
CN1CCC[C@@H]1CCNC(=O)c1c(-c2ccc3c(c2)OCO3)noc1-c1ccsc1 | -3% | -76* | -15% | -14% | ? | -1%
CCSc1nc(C(C)(C)C)cc(C(F)(F)F)c1C#N | nt | nt | nt | nt | 1% | nt
CCOc1ccccc1C(=O)Nc1cccc(-c2nc3ccccc3s2)c1 | nt | nt | 6.5µM* | 5.2µM* | ? | nt
CCN(C(=O)c1cc(Cl)ccc1Cl)C1CCS(=O)(=O)C1 (centres undefined) | 5% | 19 | -4% | -6% | 2% | 4%
CCN(CC)C(=O)c1ccc(CNC(=O)N(C)C(C2CC2)C2CC2)cc1 | nt | nt | nt | nt | 6% | nt
COc1ccc(CNC(=O)c2ccc(CS(=O)Cc3ccccc3Cl)o2)cc1 (centres undefined) | nt | nt | ? | 18µM* | -12% | nt
COc1ccc(CCN2C(=O)c3ccccc3C2c2nnnn2-c2c(C)cccc2C)cc1OC (centres undefined) | 22% | 2 | 23µM* | 12µM* | 27% | 13%
CCc1ccc(OCC(=O)N/N=C(\C)c2ccc(O)cc2O)cc1 | -21% | 74 | 7.3µM* | 2.6µM* | 6% | ?
COc1cc(OC)c(-c2nn3c(-c4cc(C)[nH]n4)nnc3s2)cc1OC | nt | nt | 7.1µM* | 4.5µM* | nt | nt
COc1ccc(CCC(=O)N2CC[C@H]3C(=O)NCCCCCCN(Cc4ccncc4)[C@@H]3C2)cc1 | nt | nt | nt | nt | 72% | nt
COc1ccccc1N1CCN([C@@H]2[C@H](O)[C@H](CO)O[C@@H]2CN(Cc2ccc(F)cc2)Cc2ccc(F)cc2)CC1 | nt | nt | nt | nt | 28µM* | nt
OC(CN1CCNCC1)Cn1c2ccc(Br)cc2c2cc(Br)ccc21 (centres undefined) | nt | nt | nt | nt | 28µM* | nt
COc1ccc(-c2c[n+]3c4n2CCCCC4=C(c2ccc(Br)cc2)C3)cc1 | ? | -98* | 6.5µM* | 10µM* | -25% | ?
O=C1[C@@H](Oc2ccccc2)[C@@H](c2cnc3ccccc3c2)N1c1ccccc1 | ? | -5 | 21µM* | 15µM* | 15% | 21µM*
Cn1cc(C(=O)N/N=C/c2cccc(O)c2)ccc1=O | 10% | 5 | 0% | -8% | -1% | 7%
CCOC(=O)C1(CCCc2ccccc2)CCN(Cc2cnn(C)c2)CC1 | -21% | -12 | ? | ? | 10% | -5%
CCOc1ccc(NC(=O)c2ccc(F)c(S(=O)(=O)N(CC)Cc3ccccc3)c2)cc1 | nt | nt | 15µM* | 21µM* | ? | nt
O=C(CCCN1C(=O)/C(=C\c2cccs2)SC1=S)Nc1ccccc1O | -12% | -5 | ? | ? | -6% | -15%
Cc1cc(-n2ccnc(NCCc3ccc(S(N)(=O)=O)cc3)c2=O)ccc1Br | nt | nt | ? | 26µM* | -24% | nt
SMILES | HT1080-NT tox | IL1B secr inh | DT40 TDP1 CPT | DT40 TDP1 no CPT | 12-LOX inh | HT1080 IDH1KD tx
COCCNS(=O)(=O)c1cc(C(=O)O)cc(-c2cccc(C(C)N(C)C)c2)c1 (centres undefined) | nt | nt | nt | nt | 36% | nt
COc1ccc2c(c1OC)OCC2C (centres undefined) | 3% | 14 | ? | 18µM* | -17% | 8%
Cc1ccc(CN2CCN(/N=C/c3ccc(C(F)(F)F)cc3)CC2)cc1 | -10% | -4 | ? | ? | -23% | -7%
COc1ccc(-c2noc(CSc3nnc(C)n3-c3ccc(OC)cc3)n2)cc1 | nt | nt | -19% | ? | -24% | nt
Cc1oc(-c2ccccc2Cl)nc1CS(=O)(=O)CC(=O)NC(C)c1ccccc1 (centres undefined) | 4% | 17 | ? | 23µM* | 0% | 0%
Cc1ccc(C2Cn3nnc(C(=O)N4CCC(C(=O)NC5CCC(C)CC5)CC4)c3CO2)cc1 (centres undefined) | nt | nt | nt | nt | 3% | nt
Cc1ccc(Nc2sc(C(=O)c3ccccc3)c(N)c2C(=O)Nc2ccc(Cl)cc2)cc1 | nt | nt | ? | 18µM* | ? | nt
N#Cc1ccc(Oc2ccc(C#N)cc2)cc1 | nt | nt | nt | nt | 27% | nt
Cn1c(C(=O)NCc2ccccn2)cc2c(=O)n(C)c3ccccc3c21 | 4% | -28 | 0.58µM* | ? | 404% | -5%
CCN(CC)c1ccc2cc(-c3nc(-c4ccccc4)no3)c(=O)oc2c1 | nt | nt | ? | 5.8µM* | 1% | nt
CCOC(=O)c1sc(NC(=O)Nc2ccc(Cl)cc2)nc1C | -7% | -28 | ? | 23µM* | 1% | -1%
CN(C)/C=C/C(=O)c1cccc(Cl)c1 | 0% | ? | -18% | -25% | -9% | 2%
Fc1ccc(-c2noc3ncnc(NCCc4ccccc4)c23)cc1 | nt | nt | ? | 16µM* | -13% | nt
Clc1ccccc1-c1nnc(SCc2nc(-c3ccccc3)no2)n1-c1ccccc1 | nt | nt | 18µM* | 7.3µM* | ? | nt
O=C(N/N=C/c1ccc(Cl)c([N+](=O)[O-])c1)c1ccc2nc[nH]c2c1 | 3% | -96* | 0% | -8% | 38% | 7%
CCn1c(SCCOC)nnc1C1CC1 | nt | nt | nt | nt | -20% | nt
